Results on 96 molecules are retold here after PubChem BioAssay AID463190 (Sanford-Burnham Center for Chemical Genomics, 2010).

In all, about 330,000 compounds went through this assay and about 7,300 (2.2%) were called active. For the sample, actives were picked, then their nearest neighbours and some compounds at random. A number with no mark means an inactive call.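 Rule for the calls: active = inhibition of at least 40%; inactive = the rest.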

This experiment is described as follows: growth inhibitors of tim10-1 mutant yeast, primary screen, luminescence, uHTS (AID 463190).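 Note: mutant grown at 25 °C; 0% = DMSO wells with yeast and 100% = wells holding no yeast.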 The conditions noted are these: S. cerevisiae tim10-1 ts strain growth, BacTiter-Glo, 24 h; at 20 µM; stronger effect = higher value.
Consider `CC(C)N(C(=O)Cn1cc(S(=O)(=O)CC(=O)N2CCOCC2)c2ccccc21)C(C)C`, for which the inhibition (as a rule, the relative decrease from the control value, in per cent) is -3.3%.

Regarding `Cc1ccc(C(=O)/C=C/c2c(C)nn(-c3ccccc3)c2Cl)cc1`, the inhibition was 42.7% (active). The value for `O=C1C=C(c2cc(C(F)(F)F)cc(C(F)(F)F)c2)C[C@@H](c2ccc3c(c2)OCO3)C1` was -2.52%; that for `Cc1ccc(C)c(N2CCN(C(=O)CCCCCn3c(=S)[nH]c4ccc(N5CCOCC5)cc4c3=O)CC2)c1` was 0.092%; that for `N#CC(C(N)=O)=C1CCC2(CC1)OCCCCO2` was 17.1%. Under `O=C(NCCN1C(=O)S/C(=C\c2cccnc2)C1=O)c1ccc(S(=O)(=O)N2CCCC2)cc1` stands 18.6%.

As to `O=C1CC(c2ccccc2)=NN1c1ccc([N+](=O)[O-])cc1`, the inhibition is 44.5% (active). `N#Cc1c(-c2ccccc2)nc(SCc2ccc([N+](=O)[O-])cc2)[nH]c1=O`: the inhibition was 16.7%. For the molecule `S=C(NCC1COc2ccccc2O1)Nc1ccc(Br)cc1` (stereo unspecified), the inhibition is 7.9%. As to `CSc1cc(C)n(-c2ccccc2C)c(=S)c1C(C)=O`, the inhibition is -13.6%. Take `CC1CCCC(C)N1C(=O)CN1CCN(c2nc(-c3ccc(F)cc3)cs2)CC1` (stereo unspecified): the inhibition is 56.2% (active).

In the case of `CC(=O)/C(=N\Nc1ccc(Cl)cc1Cl)Sc1cccc2cccnc12`, the inhibition was 53.2% (active). The value for `CN(CC(=O)NCCc1ccc(S(N)(=O)=O)cc1)CC(=O)Nc1ccc(F)c(F)c1F` was 0.849%.

Take `CCc1ccc(C(=O)NC(=S)Nc2ccccc2N2CCOCC2)cc1`: the inhibition was 40.2% (active).

`COC(=O)c1cc2c(ccn2C)n1C`: the inhibition is -6.2%. As for `CC1(C)CCSC(/C=C/c2ccccc2)=N1`, the inhibition is 44.4% (active). Regarding `O=C(CN1CCN(c2nc(-c3ccccc3)cs2)CC1)NCc1ccc2c(c1)OCO2`, the inhibition is 30.8%.

Turning to `Cc1cc(C)cc(OCC(=O)NCc2cc(C)nc3ccccc23)c1`, the inhibition is 20.5%. `O=C(C1CCC(=O)N(C2CC2)C1)N1CCN(c2ccc(Cl)cc2)CC1` (stereo unspecified): the inhibition is -6.67%. As to `COCCNC(=O)/C(C#N)=C/c1cccc(OCc2ccccc2)c1`, the inhibition was 52.7% (active). The value for `Cc1ccc(N2CC(C(=O)N3CCC4(CC3)CC(=O)c3ccccc3O4)CC2=O)cc1C` (stereo unspecified) was 1.3%; that for `CC(OC(=O)c1ccccc1N1C(=O)C2C3CCC(C3)C2C1=O)C(=O)c1ccccc1` (stereo unspecified) was 22.1%; that for `COC(=O)c1ccccc1NC(=O)CN(Cc1ccc(Cl)cc1)S(C)(=O)=O` was 10.7%. `Cn1c(-c2sc3cc(C(F)(F)F)cnc3c2-c2ccccc2)n[nH]c1=S`: the inhibition was 18.5%.

Turning to `COc1ccc(Oc2cn[nH]c2-c2ccc(OC)cc2O)cc1`, the inhibition was 50.1% (active). As to `COc1ccc(N(CC(=O)N/N=C/c2cccs2)S(=O)(=O)c2ccc(OC)c(OC)c2)cc1`, the inhibition was 11.7%. For the molecule `CC(C)(C)Nc1nc(-c2ccccn2)nc2ccccc12`, the inhibition was -7.74%. For the molecule `CC(=O)NCCNC(=O)c1cc(-c2cccc3ccccc23)nc2ccccc12`, the inhibition is 3.15%.

`CC(C)c1ccc(S(=O)(=O)N2CCN(C(C)C(=O)NC3CCCC3)CC2)cc1` (stereo unspecified): the inhibition was 13.4%. As for `Cn1c(N)c(C(=O)COC(=O)/C=C/c2cccc(C(F)(F)F)c2)c(=O)n(C)c1=O`, the inhibition was 17.7%. Take `O=S(=O)(NCc1ccc2c(c1)OCO2)c1cccc2nsnc12`: the inhibition is 1.8%. In the case of `Cc1csc(NC(=S)Nc2cccc(Cl)c2)n1`, the inhibition is 29.1%.

With `COc1ccc(OC)c(/C(C)=N\NC(=O)c2cc3cc(Cl)ccc3n2C)c1`, the inhibition was 14.6%. For the molecule `COc1ccc(C(=O)NC(=S)Nc2ccccc2N2CCN(S(C)(=O)=O)CC2)cc1OC`, the inhibition was 25%. Under `CCCCCC1CCC(c2nnc(SCC(C)=O)o2)CC1` (stereo unspecified) stands 42.3% (active).

In the case of `CC(=NCc1ccco1)C1=C(O)c2ccccc2C1=O`, the inhibition was 34.3%.

On to `CCc1n[nH]c(=S)n1/N=C/c1c[nH]c2ccc(Br)cc12`, for which the inhibition is 12%.

As for `CCCCOC(=O)CCCc1ccc([N+](=O)[O-])cc1[N+](=O)[O-]`, the inhibition is 28.7%.

With `C=CCCC(=O)Nc1nc(C)c(-c2csc(Nc3ccc(Cl)cc3)n2)s1`, the inhibition was 41.2% (active).

Consider `CCOc1cccc(-c2nnc(SCC(=O)NC3CC3)n2C)c1`, for which the inhibition was 6.04%.

As for `CC(=O)c1cc2c(cc1NC(=O)Cn1nc(-c3ccc(F)cc3)ccc1=O)OCO2`, the inhibition was 16.5%. Turning to `C=CCNC(=S)N1CCN(CCN=Cc2c(C)[nH]n(-c3ccc([N+](=O)[O-])cc3)c2=O)CC1`, the inhibition is 43.4% (active).

As to `COc1ccccc1CC(NC(C)=O)C(=O)NC1CCN(C(=O)Nc2ccccc2Cl)CC1` (stereo unspecified), the inhibition is 12%. In the case of `Cn1nnnc1SCC(=O)NNC(=O)c1ccc(Br)cc1`, the inhibition is 0.63%.

Take `Cc1nc(N2CCCCC2)sc1C=O`: the inhibition is -8.24%.

For the molecule `Cc1ccc(S(=O)(=O)N2CCN=C2SCc2c(F)cccc2Cl)cc1`, the inhibition was -8.21%. Consider `NS(=O)(=O)c1ccc(N=Nc2c(O)[nH]c3ccc(Br)cc23)cc1`, for which the inhibition is -13%. Turning to `CCC(C)(C)n1nnnc1CN1CCN(c2nc3ccc(C)cc3cc2C#N)CC1`, the inhibition was 40.7% (active). In the case of `Cc1ccccc1OCC(=O)Nc1ccc(S(=O)(=O)N2CCOCC2)cc1`, the inhibition is 37.4%.

In the case of `O=C(Oc1cccc(C(=S)N2CCOCC2)c1)c1cccc(Cl)c1`, the inhibition is 39.2%. With `COc1cccc(NS(=O)(=O)c2ccc3[nH]cc(C(=O)NCCCOC(C)C)c(=O)c3c2)c1`, the inhibition is 19.3%. As for `O=C(Nc1cccc2cccnc12)c1cccc(Cl)c1`, the inhibition was 20.4%. Consider `CCOC(=O)c1ccc(N=C2SC(C(=O)NC)CC(=O)N2CCc2ccccc2)cc1` (stereo unspecified), for which the inhibition was 8.86%. Under `Cc1ccc2nc(N(CCN(C)C)C(=O)C3=COCCO3)sc2c1` stands 44.8% (active); under `CCOC(=O)C1Nc2ccc(C(F)(F)F)cc2C2C=CCC12` (stereo unspecified), 26.6%; under `CN(C)CCCCCN(C)Cc1cc2ccccc2o1`, 18.5%. `COC(=O)c1cc(OCC(=O)NC2CCCc3ccccc32)cc(C(=O)OC)c1` (stereo unspecified): the inhibition is 11.9%. As to `Cc1ccc(C(=O)NC23CC4CC(CC(C4)C2)C3)c(Cl)c1`, the inhibition was -11.9%. The value for `Cc1cccc([C@@H]2[C@@H]3C(=O)N(C)C(=O)[C@@H]3[C@@H]3C(=O)Nc4ccccc4C(=O)N23)c1` was 5.99%. Under `CCOC(=O)CCCCCC(=O)Nc1ccc2c(c1)CC(=O)N([C@@H](C)CO)C[C@H](C)[C@@H](CN(C)Cc1ccccc1)O2` stands -5.39%. In the case of `Cc1c(C(=O)NCCN2CCOCC2)sc2nc(-c3ccc(F)cc3)cn12`, the inhibition is 4.04%. As to `CCCCNCc1ccc(SC)cc1`, the inhibition is -1.78%. `COc1ccc(-c2nnc(SCC(=O)c3ccco3)n2-c2ccccc2)cc1`: the inhibition was 23.4%. For `CCOC(=O)c1c(C)oc2cc(Br)c(OCC(N)=O)cc12`, the inhibition was 1.54%.

For the molecule `Cc1cc(/C=C(/C#N)C(=O)Nc2ccc(Cl)cc2)c(C)n1-c1cccnc1`, the inhibition was 20.6%. With `CCOc1ccc(NC(=O)c2ccc(NC(=O)CN3C(=O)C(=O)N(CC(C)C)C3=O)cc2)cc1`, the inhibition was 2.57%. As for `CCCN(CC1COc2ccccc2O1)C(=S)Nc1ccc(C)cc1` (stereo unspecified), the inhibition was 46.4% (active). As to `O=C1Nc2ccc(Br)cc2/C1=N/N=C/C1=C(N2CCOCC2)C(=C\c2ccccc2)/CC1`, the inhibition was 45.5% (active). Turning to `COC(=O)c1c(C(=O)OC)c(-c2cccc(C)c2)n2c1CS(=O)C2` (stereo unspecified), the inhibition is 10.8%. In the case of `O=C(NCCCn1ccnc1)/C(=C\c1ccccc1F)NC(=O)c1ccccc1`, the inhibition is -16.4%. Under `O=C(CCNC(=O)c1ccccc1)Nc1nc2ccccc2s1` stands -11%; under `N#Cc1ccc(CSc2ncccn2)cc1`, -2.68%; under `O=C1NC(Nc2nc3ccccc3s2)(C(F)(F)F)C(=O)N1C1CCCCC1` (stereo unspecified), 55.7% (active). The value for `COC(=O)N(NC(=O)C(O)(C(C)C)C(C)C)c1ccccc1` was -7.63%. As to `COc1ccc(NC(=O)/C(Cl)=C(/Cl)S(=O)Cc2ccc(C)cc2)cn1` (stereo unspecified), the inhibition is 30.1%.

Turning to `Brc1ccc2nc(N3CCCC3)sc2c1`, the inhibition is 22.5%. Regarding `COc1ccc([N+](=O)[O-])cc1NC(=O)CCc1ccccc1`, the inhibition was 27.1%. As for `CCOC(=O)C1CCN(C(=O)COc2cccc3ccccc23)CC1`, the inhibition was 6.37%. Under `O=C(Oc1c(-c2ccco2)oc2ccccc2c1=O)c1cccnc1` stands 45.4% (active). Take `Cc1nc(-c2ccc([N+](=O)[O-])cc2)c(-c2ccccc2)o1`: the inhibition was 14.6%. Turning to `CCOC(=O)N1CCC(N2Cc3cccc(C(=O)Nc4c(C)cccc4CC)c3C2=O)CC1`, the inhibition is 51% (active). Turning to `Nc1cccc(-c2cc(-c3ccccc3)nc(-c3cccc(N)c3)n2)c1`, the inhibition is 26.4%. Take `Cc1cn(COC/C=C/c2ccccc2)c(=O)[nH]c1=O`: the inhibition is 7.72%. For `Nc1nc(-c2sc3nc4c(cc3c2N)CCCC4)nc(N2CCOCC2)n1`, the inhibition was 27.8%. `CC(=O)NNC(=O)c1csc(Cc2c(Cl)sc3ccc(Cl)cc23)n1`: the inhibition was 23.3%. For `CCCCCCC(=O)Nc1nc(C)c(-c2csc(Nc3cccc(OC)c3)n2)s1`, the inhibition was 14.8%. `CN(C)CCN(C(=O)CN1C(=O)c2ccccc2C1=O)c1nc2cc3c(cc2s1)OCCO3`: the inhibition is -13.3%. With `S=c1[nH]nc(-c2ccco2)n1/N=C/c1ccc(Br)s1`, the inhibition was 22.5%. On to `COc1ccc(-c2nc3cnccn3c2NC(C)(C)CC(C)(C)C)cc1O`, for which the inhibition is 32.9%.

In the case of `O=C(NCc1ccco1)c1cccn2c(=O)c3c4c(sc3nc12)CCCC4`, the inhibition is 41.6% (active). For the molecule `CC(C)Sc1nnc([C@H](Cc2ccccc2)NC(=O)OC(C)(C)C)o1`, the inhibition is 15.3%.

`CC(C)(C)OC(=O)C1=C(CO)CS[C@@H]2[C@H](NC(=O)Cc3ccccc3)C(=O)N12`: the inhibition is 9.18%. Take `Cc1ccc(C(=O)COC(=O)CCN2C(=O)C3C4CC(C(Br)C4Br)C3C2=O)cc1` (stereo unspecified): the inhibition is 7.92%. Take `O=C(/C=C/c1ccc(Cl)cc1Cl)c1cccnc1`: the inhibition is 25%. Consider `O=C(COC(=O)C1CCCO1)Nc1nc(-c2ccc(F)cc2)cs1` (stereo unspecified), for which the inhibition is 5.58%. Take `CCOC(=O)c1nnn(-c2nonc2-n2cccc2)c1CN1CCOCC1`: the inhibition was 23.2%.
